In PubChem BioAssay AID1159580 (chemical genetic matrix, 2015):
In all, about 5,500 compounds went through this assay and about 2,000 (36%) were called active. About 18% were inconclusive and are not listed. This is one part of the list. Unmarked numbers belong to inactive results. No stated cut-off is given here; in the data, active means normalized growth mostly below about 0.91 (no sharp cut-off); inconclusive means no clear call, values can overlap the other calls; inactive means mostly above about 0.92.

Assay: chemical genetic growth profiling, strain panel (AID 1159580);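 further: tested at 20 µM; growth read once vehicle control cultures reached saturation at 30 °C; 1 = growth at the plate median or of vehicle wells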
Conditions: S. cerevisiae deletion strains, growth OD
[1] = locus YAL013W, strain DEP1, stronger effect = lower value
[2] = locus YBR229C, strain ROT2, stronger effect = lower value
[3] = locus YDL101C, strain DUN1, stronger effect = lower value
[4] = locus YDR150W, strain NUM1, stronger effect = lower value
[5] = locus YEL061C, strain CIN8, stronger effect = lower value
[6] = locus YGR078C, strain PAC10, stronger effect = lower value
[7] = locus YHR030C, strain SLT2, stronger effect = lower value
[8] = locus YHR087W, strain rtc3, stronger effect = lower value
[9] = locus YJL187C, strain SWE1, stronger effect = lower value
[10] = locus YJR043C, strain POL32, stronger effect = lower value
[11] = locus YJR075W, strain HOC1, stronger effect = lower value
[12] = locus YLR039C, strain RIC1, stronger effect = lower value
[13] = locus YLR058C, strain SHM2 (second series), stronger effect = lower value
[14] = locus YLR085C, strain ARP6, stronger effect = lower value
[15] = locus YLR262C, strain YPT6, stronger effect = lower value
[16] = locus YML094W, strain GIM5, stronger effect = lower value
[17] = locus YMR219W, strain ESC1, stronger effect = lower value
[18] = locus YMR263W, strain SAP30, stronger effect = lower value
[19] = locus YNL153C, strain GIM3, stronger effect = lower value
[20] = locus YNL298W, strain CLA4 (second series), stronger effect = lower value
[21] = locus YNL322C, strain KRE1, stronger effect = lower value
[22] = locus YNR030W, strain Alg12, stronger effect = lower value
[23] = locus YPL055C, strain LGE1, stronger effect = lower value
[24] = locus YPL241C, strain CIN2, stronger effect = lower value
[25] = locus YPR135W, strain CTF4, stronger effect = lower value

N#Cc1cccc(CSC2=NCN(C3CC3)CN2)c1
normalized growth [1]: 1
normalized growth [2]: 1.01
normalized growth [3]: 0.98
normalized growth [4]: 0.934
normalized growth [5]: 1.02
normalized growth [6]: 0.996
normalized growth [7]: 1
normalized growth [8]: 1.03
normalized growth [9]: 1
normalized growth [10]: 0.979
normalized growth [11]: 0.989
normalized growth (locus YKL190W, strain CNB1, stronger effect = lower value): 1.01
normalized growth [12]: 1.05
normalized growth [13]: 1.01
normalized growth [14]: 0.993
normalized growth [15]: 1.04
normalized growth [16]: 1.01
normalized growth [17]: 1.01
normalized growth [18]: 0.952
normalized growth (locus YMR307W, strain GAS1, stronger effect = lower value): 0.978
normalized growth [19]: 0.997
normalized growth [20]: 1.02
normalized growth [21]: 0.999
normalized growth [22]: 1.02
normalized growth [23]: 0.886
normalized growth [24]: 1.01
normalized growth [25]: 1

N#Cc1ccc(Oc2sccc2[N+](=O)[O-])cc1
normalized growth (locus YAR019C, strain CDC15, stronger effect = lower value): 0.937
normalized growth (locus YBL105C, strain PKC1, stronger effect = lower value): 0.978
normalized growth (locus YBR135W, strain CKS1, stronger effect = lower value): 0.946
normalized growth (locus YBR136W, strain MEC1, stronger effect = lower value): 0.971
normalized growth (locus YBR160W, strain CDC28, stronger effect = lower value): 0.992
normalized growth (locus YDL017W, strain CDC7, stronger effect = lower value): 0.985
normalized growth (locus YDL028C, strain MPS1, stronger effect = lower value): 0.978
normalized growth [3]: 0.959
normalized growth (locus YDL108W, strain KIN28, stronger effect = lower value): 0.97
normalized growth (locus YDL132W, strain cdc53, stronger effect = lower value): 0.942
normalized growth (locus YDL214C, strain PRR2, stronger effect = lower value): 0.901
normalized growth (locus YDR052C, strain DBF4, stronger effect = lower value): 0.975
normalized growth (locus YDR054C, strain cdc34, stronger effect = lower value): 0.907
normalized growth (locus YDR226W, strain ADK1, stronger effect = lower value): 0.98
normalized growth (locus YDR477W, strain SNF1, stronger effect = lower value): 0.888
normalized growth (locus YER123W, strain YCK3, stronger effect = lower value): 0.748
normalized growth (locus YER133W, strain GLC7, stronger effect = lower value): 0.847
normalized growth (locus YFL009W, strain cdc4, stronger effect = lower value): 0.908
normalized growth (locus YFL029C, strain CAK1, stronger effect = lower value): 0.907
normalized growth (locus YFR003C, strain YPI1, stronger effect = lower value): 0.975
normalized growth (locus YFR019W, strain FAB1, stronger effect = lower value): 0.924
normalized growth (locus YFR028C, strain CDC14, stronger effect = lower value): 0.953
normalized growth (locus YGR040W, strain KSS1, stronger effect = lower value): 0.867
normalized growth (locus YGR052W, strain FMP48, stronger effect = lower value): 0.879
normalized growth (locus YGR092W, strain DBF2, stronger effect = lower value): 0.769
normalized growth [7]: 0.942
normalized growth (locus YHR079C, strain IRE1, stronger effect = lower value): 0.955
normalized growth (locus YHR082C, strain KSP1, stronger effect = lower value): 0.934
normalized growth (locus YHR205W, strain SCH9, stronger effect = lower value): 0.894
normalized growth (locus YIL147C, strain SLN1, stronger effect = lower value): 0.969
normalized growth (locus YJL095W, strain BCK1, stronger effect = lower value): 0.825
normalized growth (locus YJL128C, strain PBS2, stronger effect = lower value): 0.923
normalized growth (locus YJL157C, strain FAR1, stronger effect = lower value): 0.883
normalized growth (locus YJR016C, strain ILV3, stronger effect = lower value): 0.946
normalized growth (locus YJR066W, strain TOR1 (second series), stronger effect = lower value): 0.821
normalized growth (locus YJR066W, strain TOR1, stronger effect = lower value): 0.907
normalized growth (locus YKL048C, strain ELM1, stronger effect = lower value): 0.95
normalized growth (locus YKL067W, strain YNK1, stronger effect = lower value): 0.895
normalized growth (locus YKL101W, strain HSL1, stronger effect = lower value): 0.927
normalized growth (locus YKL193C, strain SDS22, stronger effect = lower value): 0.941
normalized growth (locus YKL203C, strain TOR2, stronger effect = lower value): 0.911
normalized growth (locus YLR113W, strain HOG1, stronger effect = lower value): 0.76 (active)
normalized growth (locus YLR133W, strain CKI1, stronger effect = lower value): 0.933
normalized growth (locus YLR403W, strain SFP1, stronger effect = lower value): 0.863
normalized growth (locus YML070W, strain DAK1, stronger effect = lower value): 0.869
normalized growth (locus YMR001C, strain CDC5, stronger effect = lower value): 0.935
normalized growth (locus YMR205C, strain PFK2 (second series), stronger effect = lower value): 0.899
normalized growth (locus YMR277W, strain FCP1, stronger effect = lower value): 0.92
normalized growth (locus YNL006W, strain LST8, stronger effect = lower value): 0.932
normalized growth (locus YNL020C, strain ARK1, stronger effect = lower value): 0.934
normalized growth (locus YNL161W, strain CBK1, stronger effect = lower value): 0.956
normalized growth (locus YNL183C, strain NPR1, stronger effect = lower value): 0.856
normalized growth (locus YNL207W, strain RIO2, stronger effect = lower value): 0.956
normalized growth (locus YNL222W, strain SSU72, stronger effect = lower value): 0.957
normalized growth (locus YNL307C, strain MCK1 (second series), stronger effect = lower value): 0.918
normalized growth (locus YOL078W, strain AVO1, stronger effect = lower value): 0.914
normalized growth (locus YOL136C, strain PFK27, stronger effect = lower value): 0.901
normalized growth (locus YOR061W, strain CKA2, stronger effect = lower value): 0.886
normalized growth (locus YOR119C, strain RIO1, stronger effect = lower value): 0.925
normalized growth (locus YOR231W, strain MKK1, stronger effect = lower value): 0.837
normalized growth (locus YOR329C, strain SCD5, stronger effect = lower value): 0.977
normalized growth (locus YPL031C, strain PHO85, stronger effect = lower value): 0.876
normalized growth (locus YPL153C, strain RAD53, stronger effect = lower value): 0.866
normalized growth (locus YPL204W, strain HRR25, stronger effect = lower value): 0.872
normalized growth (locus YPL209C, strain IPL1, stronger effect = lower value): 0.98
normalized growth (locus YPL256C, strain CLN2, stronger effect = lower value): 1.05
normalized growth (locus YPR025C, strain CCL1, stronger effect = lower value): 0.971
normalized growth (locus YPR106W, strain ISR1, stronger effect = lower value): 0.96
normalized growth (locus YPR111W, strain DBF20, stronger effect = lower value): 0.993
normalized growth (strain NNK1, stronger effect = lower value): 0.971
normalized growth (strain TSCII, stronger effect = lower value): 0.921

CCOC(=O)c1ccc(Oc2ccc(Cl)cc2Cl)c([N+](=O)[O-])c1
normalized growth [1]: 1
normalized growth [2]: 0.993
normalized growth [3]: 0.992
normalized growth [4]: 1.01
normalized growth [5]: 0.959
normalized growth [6]: 1.01
normalized growth [7]: 0.883
normalized growth [8]: 0.998
normalized growth [9]: 0.99
normalized growth [10]: 0.996
normalized growth [11]: 0.968
normalized growth [12]: 1
normalized growth [13]: 0.99
normalized growth [14]: 0.92
normalized growth [15]: 1.01
normalized growth [16]: 0.975
normalized growth [17]: 0.997
normalized growth [18]: 0.996
normalized growth (locus YNL128W, strain TEP1, stronger effect = lower value): 0.987
normalized growth [19]: 0.998
normalized growth [20]: 0.961
normalized growth [21]: 1
normalized growth [22]: 0.959
normalized growth (locus YOL006C, strain TOP1, stronger effect = lower value): 0.81
normalized growth [23]: 0.961
normalized growth [24]: 0.958
normalized growth [25]: 0.918
